Assay [1] deals with Norway rat Vesicular Monoamine Transporter (VMAT2), neurotransmitter transporter, Slc18a2 (gene 25549) (UniProt Q01827). The assay is described as follows: NVS_TR_rVMAT2: NovaScreen (NVS) Transporter Assay for Norway rat Vesicular Monoamine Transporter (VMAT2), neurotransmitter transporter (AID 2283376).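 Also: actives lower the bound radioligand signal below the DMSO level.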 In outline:
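Filter-based scintillation counting of radioligand bound to rat forebrain-derived VMAT2 protein, cell-free, 1 h post-dose. Signal loss relative to DMSO control scored; single-concentration duplicate screen (25 uM) followed by concentration-response testing of actives.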

Assay [2] deals with Estrogen receptor beta (Homo sapiens) (UniProt Q92731). The assay can be described thus: OT_ER_ERbERb_1440: Odyssey Thera (OT) 24-hour HEK293T Protein-Complementation Assay for Estrogen Receptor-beta/-beta Homodimer (AID 2283380).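 Also: scored as signal increase over DMSO baseline for both agonists and antagonists.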 Put shortly: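 HEK293T cells stably expressing ER beta LBD (aa 310-547) homodimer fragment-complementation reporter, dosed 24 h. Cells formaldehyde-fixed, Draq5-stained; gain in nuclear (agonist) or nuclear plus cytoplasmic (antagonist) fluorescence versus DMSO read by laser scanning cytometry.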
Estrogen receptor beta (Homo sapiens), sequence (Q92731 whole entry, looked up, the tested form may be a part): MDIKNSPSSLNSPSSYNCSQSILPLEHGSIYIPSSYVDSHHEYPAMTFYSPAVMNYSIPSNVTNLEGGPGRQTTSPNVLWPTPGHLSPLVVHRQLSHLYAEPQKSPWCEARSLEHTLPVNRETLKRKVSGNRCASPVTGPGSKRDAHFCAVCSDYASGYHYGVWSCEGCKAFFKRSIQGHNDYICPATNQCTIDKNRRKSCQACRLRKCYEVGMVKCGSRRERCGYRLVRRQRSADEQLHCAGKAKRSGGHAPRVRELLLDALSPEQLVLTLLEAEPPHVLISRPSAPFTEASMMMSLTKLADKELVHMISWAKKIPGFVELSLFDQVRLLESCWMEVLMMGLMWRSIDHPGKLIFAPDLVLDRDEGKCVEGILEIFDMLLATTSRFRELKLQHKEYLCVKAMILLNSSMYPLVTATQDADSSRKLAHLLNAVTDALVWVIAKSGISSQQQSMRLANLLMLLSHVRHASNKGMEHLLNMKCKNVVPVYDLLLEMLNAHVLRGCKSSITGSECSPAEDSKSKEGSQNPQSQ

Assay [3] deals with human Norepinephrine Transporter (NET), SLC6A2 (gene 6530) (UniProt P23975). The assay can be described thus: NVS_TR_hNET: NovaScreen (NVS) Transporter Assay for human Norepinephrine Transporter (NET) (AID 2283377).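 Also: cell-free membrane protein extracted from CHO cells expressing human NET.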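 As to AC50: displacement of radioligand from human NET seen as loss of scintillation signal.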 Put shortly: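 CHO cell extracts expressing the transporter; tritiated or iodinated tracer displaced competitively; filtration plus scintillation readout at 1 h. Single-point duplicates at 25 uM, concentration series for follow-up; activity = signal drop relative to DMSO.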
human Norepinephrine Transporter (NET), SLC6A2 (gene 6530), sequence (P23975 whole entry, looked up): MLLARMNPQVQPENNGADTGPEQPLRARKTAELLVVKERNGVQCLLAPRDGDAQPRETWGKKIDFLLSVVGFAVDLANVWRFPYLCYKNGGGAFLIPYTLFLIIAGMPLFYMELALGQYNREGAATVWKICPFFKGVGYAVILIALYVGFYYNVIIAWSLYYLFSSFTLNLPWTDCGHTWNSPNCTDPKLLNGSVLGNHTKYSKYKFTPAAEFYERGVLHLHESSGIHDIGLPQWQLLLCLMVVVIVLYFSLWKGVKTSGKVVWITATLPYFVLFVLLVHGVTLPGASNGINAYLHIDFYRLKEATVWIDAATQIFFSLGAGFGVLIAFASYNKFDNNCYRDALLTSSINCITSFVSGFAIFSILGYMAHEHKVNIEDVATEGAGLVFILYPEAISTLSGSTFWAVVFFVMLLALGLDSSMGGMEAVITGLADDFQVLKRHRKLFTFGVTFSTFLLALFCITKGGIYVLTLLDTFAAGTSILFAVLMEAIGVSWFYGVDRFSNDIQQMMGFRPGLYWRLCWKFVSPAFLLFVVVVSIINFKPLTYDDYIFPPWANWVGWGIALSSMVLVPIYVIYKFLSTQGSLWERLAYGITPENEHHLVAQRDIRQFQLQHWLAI

Assay [4] concerns the target rat Serotonin Transporter (SERT), Slc6a4 (gene 25553) (UniProt P31652). The assay can be described thus: NVS_TR_rSERT: NovaScreen (NVS) Transporter Assay for rat Serotonin Transporter (SERT) (AID 2283375). Put shortly:
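Steps: rat forebrain membranes dosed with chemical (25 uM duplicate primary; concentration series for actives); 1 h incubation; labelled ligand bound, filtered, counted by scintillation. Activity scored as signal loss vs DMSO.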

Assay [5] addresses Agonist Androgen Response Element (ARE), AR (gene 367) (UniProt P10275). The assay can be described thus: OT_AR_ARELUC_AG_1440: Odyssey Thera (OT) 24-hour CHO-K1 Luciferase Assay for Agonist Androgen Response Element (ARE) (AID 2283379). In outline: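 Gain-of-signal reporter endpoint: cells (CHO-K1, hamster) are treated 24 h, luciferin/ATP reagent added, and luminescence compared with DMSO baseline.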

The target in assay [6] is human Dopamine Transporter (DAT), SLC6A3 (gene 6531) (UniProt Q01959). The assay is described as follows: NVS_TR_hDAT: NovaScreen (NVS) Transporter Assay for human Dopamine Transporter (DAT) (AID 2283374).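 Also: activity means loss of bound radioligand signal relative to DMSO.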 Put shortly: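 hDAT membranes + tritiated/iodinated radioligand, competitive displacement; 1 h; filter scintillation readout. Single conc 25 uM (duplicate), then conc-response for actives. DMSO = negative control.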
human Dopamine Transporter (DAT), SLC6A3 (gene 6531), sequence (Q01959 whole entry, looked up): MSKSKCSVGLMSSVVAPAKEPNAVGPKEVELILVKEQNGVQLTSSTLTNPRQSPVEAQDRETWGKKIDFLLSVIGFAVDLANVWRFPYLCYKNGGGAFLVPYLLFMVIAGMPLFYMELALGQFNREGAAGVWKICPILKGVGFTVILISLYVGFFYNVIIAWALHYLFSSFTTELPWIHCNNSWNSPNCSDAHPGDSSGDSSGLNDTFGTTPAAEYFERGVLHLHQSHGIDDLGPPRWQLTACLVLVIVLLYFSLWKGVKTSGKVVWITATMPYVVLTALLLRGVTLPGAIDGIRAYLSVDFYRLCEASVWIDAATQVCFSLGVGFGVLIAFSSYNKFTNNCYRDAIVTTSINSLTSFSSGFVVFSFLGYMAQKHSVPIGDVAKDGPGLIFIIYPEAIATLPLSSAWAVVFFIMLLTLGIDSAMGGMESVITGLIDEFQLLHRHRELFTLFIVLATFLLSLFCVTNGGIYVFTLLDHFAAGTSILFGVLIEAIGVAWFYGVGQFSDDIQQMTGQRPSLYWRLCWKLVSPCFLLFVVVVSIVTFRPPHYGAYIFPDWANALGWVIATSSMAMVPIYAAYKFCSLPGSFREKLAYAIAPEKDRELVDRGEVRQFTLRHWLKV

In assay [7] the target is mouse Estrogen Receptor alpha (Era), Esr1 (gene 13982) (UniProt P19785). The assay can be described thus: NVS_NR_mERa: NovaScreen (NVS) Nuclear Receptor Binding Assay for mouse Estrogen Receptor alpha (Era) (AID 2283378).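 Also: hit means loss of bound radioligand signal relative to DMSO.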 In outline:
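Test chemicals competed against a specific radioligand for binding to cell-free mouse Era. Duplicate wells at 25 uM were read 18 hours later by filter-based radiodetection, with loss of signal against DMSO scored as activity.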

Assay [8] has as its target Estrogen receptor (Homo sapiens) (UniProt P03372). The assay can be described thus: OT_ERa_GFPERaERE_0480: Odyssey Thera (OT) 8-hour HeLa Transcription Induction Assay for Estrogen Receptor (AID 2283381; active = hit-call score of the fitted dose curve at least 0.9, where 1 is the maximum; inactive = score below 0.9). Put shortly:
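An 8 h HeLa transcription-induction format with a GFP reporter under ERE control, read by fluorescence microscopy; single endpoint fitted positively with DMSO as baseline.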

The target is the same in assay [9]. The assay is described as follows: OT_ERa_GFPERaERE_0120: Odyssey Thera (OT) 2-hour HeLa Transcription Induction Assay for Estrogen Receptor (AID 2283382). Put shortly: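 Two-hour compound treatment of HeLa cells preceded microscopy imaging of an inducible fluorescent reporter. Image-based quantification gave one endpoint, analysed for signal increase relative to DMSO controls.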

For 45 molecules, outcome and AC50 results are on record in PubChem BioAssay (EPA / NIEHS).

Structures are written as SMILES. Records with an inconclusive call do not appear. Activity calls are given as the source filed them. The calls were made as follows, unless noted: active = hit-call score of the fitted dose curve at least 0.9, where 1 is the maximum; inconclusive = response in the unintended direction; inactive = score below 0.9.

Agonist Androgen Response Element (ARE), AR (gene 367), sequence (P10275 whole entry, looked up): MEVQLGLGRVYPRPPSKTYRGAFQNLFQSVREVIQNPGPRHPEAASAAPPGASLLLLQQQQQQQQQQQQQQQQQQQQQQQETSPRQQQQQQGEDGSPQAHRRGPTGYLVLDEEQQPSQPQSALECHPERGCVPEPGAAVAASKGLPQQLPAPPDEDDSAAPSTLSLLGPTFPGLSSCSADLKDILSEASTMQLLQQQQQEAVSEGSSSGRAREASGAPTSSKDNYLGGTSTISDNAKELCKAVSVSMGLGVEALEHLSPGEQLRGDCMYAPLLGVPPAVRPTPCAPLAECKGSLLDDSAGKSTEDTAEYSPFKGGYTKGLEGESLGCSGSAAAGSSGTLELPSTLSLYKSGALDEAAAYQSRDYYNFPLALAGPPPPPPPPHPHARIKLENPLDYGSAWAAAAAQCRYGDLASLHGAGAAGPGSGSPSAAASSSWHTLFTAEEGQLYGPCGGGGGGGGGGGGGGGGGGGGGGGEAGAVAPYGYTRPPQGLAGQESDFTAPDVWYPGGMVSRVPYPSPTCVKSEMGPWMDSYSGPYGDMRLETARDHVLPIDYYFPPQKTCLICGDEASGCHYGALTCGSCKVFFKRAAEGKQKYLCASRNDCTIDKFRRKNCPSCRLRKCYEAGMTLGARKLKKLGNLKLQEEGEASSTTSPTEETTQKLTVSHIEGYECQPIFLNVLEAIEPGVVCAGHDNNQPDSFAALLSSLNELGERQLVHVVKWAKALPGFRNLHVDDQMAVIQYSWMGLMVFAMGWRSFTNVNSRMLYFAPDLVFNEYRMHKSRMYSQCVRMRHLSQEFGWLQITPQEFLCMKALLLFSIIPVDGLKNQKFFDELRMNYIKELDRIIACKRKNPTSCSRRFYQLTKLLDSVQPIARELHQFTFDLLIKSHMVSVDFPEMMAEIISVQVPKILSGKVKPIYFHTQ
Estrogen receptor (Homo sapiens), sequence (P03372 whole entry, looked up): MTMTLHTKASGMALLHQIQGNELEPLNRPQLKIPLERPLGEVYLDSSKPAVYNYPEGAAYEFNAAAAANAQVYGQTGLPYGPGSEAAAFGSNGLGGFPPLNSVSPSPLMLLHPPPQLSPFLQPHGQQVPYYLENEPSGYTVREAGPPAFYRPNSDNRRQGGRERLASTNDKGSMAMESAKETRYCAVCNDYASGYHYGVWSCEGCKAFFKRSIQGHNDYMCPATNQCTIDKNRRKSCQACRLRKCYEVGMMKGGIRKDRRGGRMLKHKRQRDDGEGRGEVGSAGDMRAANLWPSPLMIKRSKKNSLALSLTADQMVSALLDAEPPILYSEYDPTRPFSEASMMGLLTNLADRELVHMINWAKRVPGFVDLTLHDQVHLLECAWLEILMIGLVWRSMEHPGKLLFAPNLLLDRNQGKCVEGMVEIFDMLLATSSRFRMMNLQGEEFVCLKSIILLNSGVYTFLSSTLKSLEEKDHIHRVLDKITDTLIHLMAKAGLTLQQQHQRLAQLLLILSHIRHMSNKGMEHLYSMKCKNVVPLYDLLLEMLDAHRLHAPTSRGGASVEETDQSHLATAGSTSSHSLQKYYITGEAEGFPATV
rat Serotonin Transporter (SERT), Slc6a4 (gene 25553), sequence (P31652 whole entry, looked up): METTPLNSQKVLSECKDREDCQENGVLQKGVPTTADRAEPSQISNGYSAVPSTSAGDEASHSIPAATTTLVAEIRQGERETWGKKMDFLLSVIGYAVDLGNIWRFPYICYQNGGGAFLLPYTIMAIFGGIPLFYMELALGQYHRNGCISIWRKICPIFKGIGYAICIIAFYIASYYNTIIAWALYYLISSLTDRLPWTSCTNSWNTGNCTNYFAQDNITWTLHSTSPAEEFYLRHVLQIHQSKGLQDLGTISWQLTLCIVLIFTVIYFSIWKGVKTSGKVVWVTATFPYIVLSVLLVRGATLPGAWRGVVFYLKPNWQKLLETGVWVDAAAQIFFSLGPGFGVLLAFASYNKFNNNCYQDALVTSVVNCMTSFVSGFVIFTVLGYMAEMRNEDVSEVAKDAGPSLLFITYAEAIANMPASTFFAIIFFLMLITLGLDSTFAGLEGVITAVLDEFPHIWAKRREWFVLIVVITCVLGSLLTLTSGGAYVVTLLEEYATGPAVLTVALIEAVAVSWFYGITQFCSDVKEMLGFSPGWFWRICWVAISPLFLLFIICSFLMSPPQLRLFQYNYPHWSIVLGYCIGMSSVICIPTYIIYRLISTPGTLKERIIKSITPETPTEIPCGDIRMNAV
Norway rat Vesicular Monoamine Transporter (VMAT2), neurotransmitter transporter, Slc18a2 (gene 25549), sequence (Q01827 whole entry, looked up): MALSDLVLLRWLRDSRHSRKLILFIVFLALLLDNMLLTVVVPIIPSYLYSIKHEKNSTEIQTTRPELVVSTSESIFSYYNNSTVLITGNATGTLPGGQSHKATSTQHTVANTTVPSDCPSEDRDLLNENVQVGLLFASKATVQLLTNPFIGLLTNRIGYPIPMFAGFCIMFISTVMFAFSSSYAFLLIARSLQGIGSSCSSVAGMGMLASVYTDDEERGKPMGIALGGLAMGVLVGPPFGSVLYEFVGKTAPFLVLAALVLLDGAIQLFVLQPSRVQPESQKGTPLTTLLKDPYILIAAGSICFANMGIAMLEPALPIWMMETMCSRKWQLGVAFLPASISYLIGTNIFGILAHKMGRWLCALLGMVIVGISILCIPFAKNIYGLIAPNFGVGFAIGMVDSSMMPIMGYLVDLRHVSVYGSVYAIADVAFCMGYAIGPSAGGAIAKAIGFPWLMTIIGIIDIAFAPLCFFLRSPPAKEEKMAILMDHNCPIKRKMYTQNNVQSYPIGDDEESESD
mouse Estrogen Receptor alpha (Era), Esr1 (gene 13982), sequence (P19785 whole entry, looked up): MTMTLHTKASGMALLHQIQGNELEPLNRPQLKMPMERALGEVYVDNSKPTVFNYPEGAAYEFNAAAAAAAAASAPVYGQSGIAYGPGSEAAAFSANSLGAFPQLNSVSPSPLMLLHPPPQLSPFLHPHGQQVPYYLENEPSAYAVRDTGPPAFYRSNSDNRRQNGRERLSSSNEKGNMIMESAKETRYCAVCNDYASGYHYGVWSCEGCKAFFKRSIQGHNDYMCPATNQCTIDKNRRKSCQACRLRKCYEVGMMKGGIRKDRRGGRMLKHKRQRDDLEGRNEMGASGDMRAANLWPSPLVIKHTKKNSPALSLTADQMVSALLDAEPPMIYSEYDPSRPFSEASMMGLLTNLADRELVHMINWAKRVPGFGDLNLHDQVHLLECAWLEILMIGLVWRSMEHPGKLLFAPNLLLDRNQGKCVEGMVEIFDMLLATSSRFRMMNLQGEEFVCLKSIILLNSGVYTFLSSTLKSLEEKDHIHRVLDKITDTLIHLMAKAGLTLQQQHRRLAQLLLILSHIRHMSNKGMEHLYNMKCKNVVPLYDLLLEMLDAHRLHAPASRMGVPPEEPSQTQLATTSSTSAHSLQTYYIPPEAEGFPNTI

For the molecule `CCCCCCCCOC(=O)c1ccc(C(=O)OCCCCCCCC)c(C(=O)OCCCCCCCC)c1`, the call in assay [1] and in assay [2] was inactive.

In general, AC50 refers to the midpoint of the concentration-response curve, whichever way the signal moves. `Cc1ccc(N)c(N)c1`: the AC50 in [3] is 16.4 µM (active). Besides, the molecule was called inactive in [2].

Consider `COC(=O)c1ccccc1N`, for which the result in assay [4], in [1] and in assay [2] was inactive.

Turning to `CC(C)(O)c1cnn2c(-c3ccc(F)c(-c4c(F)cccc4C#N)c3)cnc2n1`, in [5], the molecule was called inactive. In assay [2], the AC50 was 93.7 µM (active).

Take `CN(C)[C@@H]1C(=O)C(C(N)=O)=C(O)[C@@]2(O)C(=O)C3=C(O)c4c(O)cccc4[C@@](C)(O)[C@H]3C[C@@H]12`: the result in assay [3] and in assay [2] was inactive.

Take `CCCCCCCCn1sccc1=O`: the outcome in assay [6], in assay [7], in assay [2], in assay [8] and in [9] was inactive.

Turning to `O=C(Oc1ccc(Br)cc1)N1CCN2CCC1CC2`, the AC50 was 8.54 µM (active) in assay [6], 1.01 µM (active) in assay [4] and 12.8 µM (active) in assay [3]. In addition, the molecule was classed as inactive in assay [8] and in [9].

In the case of `CCNS(=O)(=O)C(F)(F)C(F)(F)C(F)(F)C(F)(F)C(F)(F)C(F)(F)C(F)(F)C(F)(F)F`, the molecule was called inactive in assay [5].

With `COP(=S)(OC)SCN1C(=O)c2ccccc2C1=O`, in assay [3], the AC50 was 2.04 µM (active). The result in assay [2] was inactive.

As for `[As]#[In]`, the molecule was classed as inactive in assay [2].

Turning to `Clc1ccc(C(c2ccc(Cl)cc2)C(Cl)(Cl)Cl)cc1`, the AC50 in assay [2] was 29.1 µM (active).

For the molecule `O=[N+]([O-])c1ccc(Oc2ccc(Cl)cc2Cl)cc1`, the outcome in [2] was inactive.

As to `Brc1ccc(Oc2ccccc2)cc1`, the molecule was classed as inactive in assay [8] and in assay [9].

Take `C[N+](C)(C)CC1CO1` (stereo not given): in [5], the concentration at half-maximal activity (AC50) is 26.1 µM (active). Moreover, the call in assay [2], in assay [8] and in assay [9] was inactive.

Regarding `CCOc1cccc(C2(N3CCN(c4ccccc4)CC3)CCC(C)CC2)c1` (stereo not given), the outcome in [8] and in assay [9] was inactive.

Take `CC(O)CCO` (stereo not given): the outcome in assay [2] was inactive.

Regarding `[O-][Cl+]O`, the outcome in [2], in [8] and in [9] was inactive.

In the case of `CC(C)COC(=O)c1ccccc1C(=O)OCC(C)C`, the call in assay [2] was inactive. Moreover, the AC50 in assay [8] was 13.7 µM (active); in assay [9] it was 13 µM (active).

On to `OCCOCCO`, for which the molecule was called inactive in [2], in [8] and in [9].

On to `N#CC(Br)Br`, for which the outcome in assay [2], in assay [8] and in assay [9] was inactive.

In the case of `ClCCOCCCl`, the molecule was called inactive in assay [2].

Take `Nc1cc(Cl)cc(C(=O)O)c1Cl`: the outcome in [2] was inactive.

For `Cc1ccc([N+](=O)[O-])cc1`, the call in assay [2], in assay [8] and in assay [9] was inactive.

Take `CN(C)c1ccc(C(=O)c2ccc(N(C)C)cc2)cc1`: the outcome in [2] was inactive.

As to `OCCCl`, the result in assay [2] was inactive.

`COc1cc(C=O)cc2c1[C@H](COC(N)=O)[C@]1(OC(C)=O)ON2C[C@H]2[C@@H]1N2C(C)=O`: the molecule was classed as inactive in assay [8] and in [9].

As to `CNC(=O)Oc1cccc2c1OC(C)(C)C2`, the call in assay [5], in assay [2], in assay [8] and in assay [9] was inactive.

Regarding `CO[C@@H]1[C@H](OC(=O)NC(=O)CCl)CC[C@]2(CO2)[C@H]1[C@@]1(C)O[C@@H]1CC=C(C)C`, the molecule was called inactive in [5], in [2], in [8] and in [9].

With `CC(C)(C)OOC(C)(C)CCC(C)(C)OOC(C)(C)C`, in [2], the result was inactive.

Consider `CN(C)c1ccccc1`, for which the result in assay [2] was inactive.

For `O=P(OCCCl)(OCCCl)OCCCl`, the molecule was classed as inactive in [2].

Consider `c1ccc2c(c1)-c1cccc3cccc-2c13`, for which, in assay [2], the AC50 was 50 µM (active).

Take `CS(=O)(=O)NC(=O)c1cc(Oc2ccc(C(F)(F)F)cc2Cl)ccc1[N+](=O)[O-]`: the call in [2] was inactive.

With `Clc1ccc(C(c2ccc(Cl)cc2)C(Cl)Cl)cc1`, the half-maximal activity concentration (AC50) was 12.2 µM (active) in [8] and 12 µM (active) in assay [9].

Turning to `CCN(CC)CCO`, the result in [2] was inactive.

As to `CCC12COCN1COC2`, the molecule was classed as inactive in assay [8] and in assay [9].

For the molecule `c1ccc(NNc2ccccc2)cc1`, the molecule was called inactive in [2].

With `Oc1ccc2ccc3cccc4ccc1c2c34`, the AC50 in assay [2] was 12 µM (active).

Consider `c1ccc2c(c1)oc1ccccc12`, for which the molecule was classed as inactive in assay [2].

Turning to `OCCCBr`, the call in assay [2], in [8] and in assay [9] was inactive.

Take `Clc1ccc(Cl)c(Cl)c1`: the call in [2] was inactive.

Regarding `CCCCCCCCCCCCCN1CC(C)OC(C)C1` (stereo not given), the outcome in [2], in assay [8] and in assay [9] was inactive.

Consider `Clc1ccccc1Cl`, for which the AC50 in assay [2] was 7.71 µM (active).

Turning to `ClC1=C(Cl)C2(Cl)C3C(Cl)C=CC3C1(Cl)C2(Cl)Cl` (stereo not given), the molecule was classed as inactive in assay [2], in assay [8] and in assay [9].

Turning to `CN(C)C(=O)Nc1ccc(Cl)cc1`, the molecule was called inactive in assay [2].
